Counter-ions that a name gives are not always drawn.
Test system: Saccharomyces cerevisiae BY4741 SeMeCo community
Assay: z-score of subpopulation abundance vs DMSO median, subpopulation auxotrophic for M; higher = larger share of this subpopulation than in DMSO controls
Conditions: 10 µM; 24 h; SM minimal medium; subpopulation (auxotrophy): M
Protocol: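 Fluorescent four-plasmid SeMeCo (self-establishing metabolically cooperating S. cerevisiae BY4741 community; plasmids pH-mRuby2, pL-mWasabi, pU-eCFP, pM-TagRFP657) was grown 24 h in minimal SM medium with each Selleck FDA-approved drug at 10 µM in 384-well plates. Cells were fixed and imaged by high-content confocal microscopy. For each auxotrophic subpopulation (and the prototroph), a z-score gives the deviation from the DMSO vehicle-control population median.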

| Compound | z-score of subpopulation abundance |
| --- | --- |
| C[N+]1(C)[C@@H]2C[C@@H](OC(=O)[C@H](CO)c3ccccc3)C[C@H]1[C@@H]1O[C@@H]12 [Methscopolamine] | -0.33 |
| C[C@H]1O[C@H](O[C@H]2[C@H](O)[C@@H](O)[C@@H](O)[C@H](O)[C@@H]2O)[C@@H](N)C[C@@H]1NC(=N)C(=O)O [Kasugamycin hydrochloride] | -0.97 |
| COc1ccc(C(CN(C)C)C2(O)CCCCC2)cc1 (stereo not given) [Venlafaxine HCl] | 0.68 |
| CN(C)[C@@H]1C(=O)C(C(N)=O)=C(O)[C@@]2(O)C(=O)C3=C(O)c4c(O)ccc(Cl)c4[C@@](C)(O)[C@H]3C[C@@H]12 [Chlortetracycline HCl] | 0.04 |
| C[C@@H]1O[C@@H](O[C@H]2C[C@@H](O)[C@]3(CO)[C@H]4[C@H](O)C[C@]5(C)[C@@H](C6=CC(=O)OC6)CC[C@]5(O)[C@@H]4CC[C@]3(O)C2)[C@H](O)[C@H](O)[C@H]1O [Ouabain] | -0.73 |
| C[N+](C)(C)CCCCCCCCCC[N+](C)(C)C [Decamethonium Bromide] | -0.44 |
| CN1[C@@H]2CC[C@H]1C[C@@H](OC(=O)[C@H](CO)c1ccccc1)C2 [Hyoscyamine] | -0.65 |
| CN1c2ccccc2C(NCCCCCCC(=O)O)c2ccc(Cl)cc2S1(=O)=O (stereo not given) [Tianeptine sodium] | 0.9 |
| CN1[C@@H]2CC[C@H]1C[C@@H](OC(=O)C(CO)c1ccccc1)C2 (stereo not given in full) [Atropine sulfate monohydrate] | -0.25 |
| Oc1cccc2cccnc12 [8-Hydroxyquinoline] | 1.04 |
| CC[C@H]1CN2CC[C@]3(C(=O)Nc4ccccc43)[C@@H]2C[C@@H]1/C(=C\OC)C(=O)OC [Rhynchophylline] | -0.68 |
| Cn1cc(C2=C(c3cn(C4CCN(Cc5ccccn5)CC4)c4ccccc34)C(=O)NC2=O)c2ccccc21 | -1.26 |
| NC(=O)CN1CCCC1=O [Piracetam] | 1.48 |
| NCCc1c[nH]c2ccc(O)cc12 [Serotonin HCl] | 0.15 |
| CC(C)=CCOc1c2occc2cc2ccc(=O)oc12 [Imperatorin] | 1.13 |
| Cc1cc(O)ccc1Cl [Chlorocresol] | 1.26 |
| CCC1=C[C@H]2CN3CCc4c([nH]c5ccccc45)[C@](C(=O)OC)(C2)[C@H]13 [Catharanthine] | -0.42 |
| N[C@@H]1C[C@H]1c1ccccc1 [Tranylcypromine (2-PCPA) HCl] | -0.13 |
| CN(C)C(=O)Oc1cccc([N+](C)(C)C)c1 [Neostigmine Bromide] | 0.29 |
| C[N+]12CCC(CC1)C(OC(=O)C(O)(c1ccccc1)c1ccccc1)C2 (stereo not given) [Clidinium Bromide] | -0.85 |

| Compound | z-score of subpopulation abundance |
| --- | --- |
| CCOC(=O)Nc1ccc(NCc2ccc(F)cc2)cc1N [Retigabine] | 0.51 |
| C[C@@H]1CC[C@H]2[C@@H](C)C(=O)O[C@@H]3O[C@@]4(C)CC[C@@H]1[C@]32OO4 [Artemisinin] | -4.51 |
| CN[C@@H]1[C@@H](O)[C@@H](O[C@@H]2[C@@H](O)[C@H](O[C@H]3O[C@H](CN)CC[C@H]3N)[C@@H](N)C[C@H]2N)OC[C@]1(C)O.CN[C@@H]1[C@@H](O)[C@@H](O[C@@H]2[C@@H](O)[C@H](O[C@H]3O[C@H]([C@@H](C)N)CC[C@H]3N)[C@@H](N)C[C@H]2N)OC[C@]1(C)O.CN[C@@H]1[C@@H](O)[C@@H](O[C@@H]2[C@@H](O)[C@H](O[C@H]3O[C@H]([C@@H](C)NC)CC[C@H]3N)[C@@H](N)C[C@H]2N)OC[C@]1(C)O [Gentamicin Sulfate] | -0.59 |
| N#Cc1nn(-c2c(Cl)cc(C(F)(F)F)cc2Cl)c(N)c1[S+]([O-])C(F)(F)F (stereo not given) [Fipronil] | -1.13 |
| CCN(C)C(=O)Oc1cccc([C@H](C)N(C)C)c1 [Rivastigmine Tartrate] | -0.28 |
| Cc1cc(C(C#N)c2ccc(Cl)cc2)c(Cl)cc1NC(=O)c1cc(I)cc(I)c1O (stereo not given) [Closantel] | 1.17 |
| CC[C@H]1[C@@H]2C[C@H]3[C@@H]4N(C)c5ccccc5[C@]45C[C@@H]([C@@H]2[C@H]5O)N3[C@@H]1O [Ajmaline] | 0.82 |
| O=[N+]([O-])C(Br)(CO)CO [Bronopol] | 0.51 |
| COC(=O)C1=CCCN(C)C1 [Arecoline HBr] | 0.3 |
| C=CN1CCCC1=O.II [Povidone iodine] | -0.79 |
| C=CCN1C[C@H](C(=O)N(CCCN(C)C)C(=O)NCC)C[C@@H]2c3cccc4[nH]cc(c34)C[C@H]21 [Cabergoline] | -0.27 |
| NCC(O)c1ccc(O)cc1 (racemic) [(+,-)-Octopamine HCl] | 0.19 |
| COc1ccc2[nH]cc(CCN)c2c1 [5-Methoxytryptamine] | 0.64 |
| CNC1CC(N)C(O)C(OC2OC(CO)C(O)C3OC4(OC(C(N)CO)C(O)C(O)C4O)OC23)C1O (stereo not given) [Hygromycin B] | -0.9 |
| CN1[C@@H]2C[C@@H](OC(=O)[C@H](CO)c3ccccc3)C[C@H]1[C@@H]1O[C@@H]12 [Scopolamine HBr trihydrate] | -0.97 |
| COc1ccc2c(c1)[C@]13CCCC[C@@H]1[C@H](C2)N(C)CC3 [Dextromethorphan hydrobromide hydrate] | 0.1 |
| C=C[C@H]1CN2CC[C@H]1C[C@H]2[C@H](O)c1ccnc2ccccc12 [Cinchonidine] | 0.23 |
| COc1cc2c(cc1OC)C1CC(=O)C(CC(C)C)CN1CC2 (stereo not given) [Tetrabenazine (Xenazine)] | 0.98 |
| C=C(C)[C@H]1Cc2c(ccc3c2O[C@@H]2COc4cc(OC)c(OC)cc4[C@@H]2C3=O)O1 [Rotenone (Barbasco)] | 0.37 |
| CN1[C@@H]2C[C@@H](OC(=O)[C@H](CO)c3ccccc3)C[C@H]1[C@@H]1O[C@@H]12 [Scopolamine HBr] | -0.04 |

Reference: the supplement of paper PMC8975748
